# According to PubChem BioAssay (NCI):
# This is part of a sample that, as a whole, favours compounds with a hit. Of some 83,000 tested, about 20% had one in any assay.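 Interpretation: 100, growth as untreated; towards 0, rising growth inhibition; 0, no net growth; 0 to -100, cell death. Compounds scoring below 10 were considered active.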 A number with no mark means an inactive call. The source made the active and inactive calls.
# Assays:
# Assay in all cases: NCI-60 one-dose screen, 48 h (100 = growth as untreated, 0 = no growth, -100 = all killed)
# Details in all cases: 10 µM
# HT29 colon = tested on: HT29 colon
# SNB-75 CNS = tested on: SNB-75 CNS
# SNB-19 CNS = tested on: SNB-19 CNS
# U251 CNS = tested on: U251 CNS
# PC-3 prostate = tested on: PC-3 prostate
# SK-MEL-5 melanoma = tested on: SK-MEL-5 melanoma
# UACC-62 melanoma = tested on: UACC-62 melanoma
# LOX IMVI melanoma = tested on: LOX IMVI melanoma
# SK-MEL-2 melanoma = tested on: SK-MEL-2 melanoma
# EKVX NSCLC = tested on: EKVX NSCLC
# SN12C renal = tested on: SN12C renal
# UO-31 renal = tested on: UO-31 renal
# TK-10 renal = tested on: TK-10 renal
# ACHN renal = tested on: ACHN renal
# CAKI-1 renal = tested on: CAKI-1 renal
# CCRF-CEM leukemia = tested on: CCRF-CEM leukemia
# MOLT-4 leukemia = tested on: MOLT-4 leukemia
# SR leukemia = tested on: SR leukemia
# SK-MEL-28 melanoma = tested on: SK-MEL-28 melanoma
# A498 renal = tested on: A498 renal
SMILES,growth (HT29 colon),growth (SNB-75 CNS),growth (SNB-19 CNS),growth (U251 CNS),growth (PC-3 prostate),growth (SK-MEL-5 melanoma),growth (UACC-62 melanoma),growth (LOX IMVI melanoma),growth (SK-MEL-2 melanoma),growth (EKVX NSCLC),growth (SN12C renal),growth (UO-31 renal),growth (TK-10 renal),growth (ACHN renal),growth (CAKI-1 renal),growth (CCRF-CEM leukemia),growth (MOLT-4 leukemia),growth (SR leukemia),growth (SK-MEL-28 melanoma) [%],growth (A498 renal) [%]
COC(=O)c1ccc(=O)oc1,113%,91.1%,103%,97.4%,91.5%,103%,93.6%,98.4%,91.9%,98.6%,85.8%,75.7%,103%,98.9%,101%,101%,94%,89.2%,,
COc1ccccc1CNCCN1C(=O)c2ccc3c4c(ccc(c24)C1=O)C(=O)N(CCNCc1ccccc1OC)C3=O,-36.1% (active),-96.1% (active),-91.4% (active),-81.4% (active),-75.4% (active),-100% (active),-93.3% (active),-82.3% (active),-74.6% (active),-78.1% (active),-91% (active),-92.4% (active),-30.8% (active),-59.6% (active),-31.3% (active),-50.3% (active),-41.9% (active),-47.1% (active),,
Cc1cccc2c(NCCN(C)C)c3cccc(C(=O)NCCN(C)C)c3nc12,-43.7% (active),-24.7% (active),14.5%,-43% (active),-31% (active),3.71% (active),20.8%,-61.9% (active),-6.23% (active),19.4%,15.9%,-67.6% (active),-15.9% (active),-44.6% (active),6.76% (active),3.77% (active),1.96% (active),-14.7% (active),,
O=C(NN1C(=O)CSC1c1ccc(Cl)cc1)c1cccnc1 (stereo unspecified),109%,110%,113%,99.5%,93.6%,102%,125%,102%,109%,95.2%,131%,72.2%,107%,113%,98.2%,99.5%,,,,
CCOC(=O)c1ccoc1,95.1%,94.4%,97.7%,101%,99.7%,99.6%,101%,99.6%,,,103%,95.4%,109%,96.5%,98.1%,,90.1%,86.4%,106,73.7
Cc1cc(C)c2c(n1)sc1c(Nc3ccc(Cl)cc3)ncnc12,27.5%,32.7%,10.4%,22.5%,49.2%,32.7%,-11% (active),-16.9% (active),,,-20.9% (active),-19.8% (active),47.7%,1.33% (active),12.1%,4.05% (active),-6.2% (active),3.86% (active),55.3,
CN(C)Cc1cn(-c2ncc(-c3ccc(C(F)(F)F)cc3)c(NC3CCCCCC3)n2)nn1,31%,72.9%,92.1%,73.3%,77.5%,80.6%,97.6%,95.7%,,,87.5%,42.9%,85.2%,92.1%,84.7%,80.6%,74.8%,39.6%,97.4,
Nc1nc(N)c2c(ccc3nccc32)[nH]1,27%,79.2%,62.4%,36%,7.39% (active),41.2%,47.2%,23%,,,94%,39.3%,92.1%,42.7%,,27.9%,33.9%,28.5%,83.4,79.4
Cc1nc2ccc(CN(C)c3ccc(C(=O)N[C@@H](CCC(=O)O)C(=O)O)s3)cc2c(=O)[nH]1,55.1%,43.4%,42.8%,56.3%,56.5%,28.7%,40.1%,26.8%,105%,72.9%,47.7%,39.9%,48.6%,34.1%,28.5%,,26.2%,44.6%,,21.5
